Reference: PubChem BioAssay (NCI)
Compounds without any hit were thinned out: in the full panel of roughly 83,000, 20% have a hit.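 Compound tested at a single concentration for 48 hours in 96-well plates; a percent growth value below 10 was scored as active.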 Activity calls are given as the source filed them.

The compounds below were run on M14 melanoma (assay: NCI-60 one-dose screen, 48 h (100 = growth as untreated, 0 = no growth, -100 = all killed)). Conditions: 10 µM.
For C[N+]1=C(/C=C/c2ccc(I)cc2)C(C)(C)c2ccccc21, the growth was 91% (inactive). In the case of c1ccc(OCCC[P+](c2ccccc2)(c2ccccc2)c2ccccc2)cc1, the growth is reported as 14.1% (inactive). With CCN1CCN(c2nc(NNC(=O)c3cccc(OC)c3)nc(N3CCN(C(c4ccccc4)c4ccccc4)CC3)n2)CC1 the growth was -43.2% (active). For CNC(=O)c1cc(Oc2ccc(NC(=O)Nc3ccc(Cl)c(C(C)(C)C)c3)c(F)c2)ccn1, the growth was 22.4% (inactive). For CCc1cc2n(n1)-c1ncc(C(=O)OC)cc1Oc1ccccc1-2, the growth was 108% (inactive). O=C(O)c1ccc(CNc2ccc(C(=O)CCl)cc2)cc1 was tested, and the growth was 105% (inactive). With CCN(CCCNC(=O)Cc1cc(=O)oc2cc(N(C)C)ccc12)CCNc1ccnc2cc(Cl)ccc12 the growth was 11.5% (inactive).
